Measured values reported in PubChem BioAssay (NCI).
The panel holds about 83,000 compounds, 20% with a hit somewhere; the sample as a whole holds those more often.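 96-well plates, one dose, 48 hours. Percent growth reported; active if below 10.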 Active and inactive are the calls of the source.

Key:
Test in all cases: NCI-60 one-dose screen, 48 h (100 = growth as untreated, 0 = no growth, -100 = all killed)
NCI-H226 lung = conditions: 10 µM unless noted
NCI-H322M lung = conditions: 10 µM unless noted
HOP-62 NSCLC = conditions: 10 µM unless noted
NCI-H460 lung = conditions: 10 µM unless noted
HOP-92 NSCLC = conditions: 10 µM unless noted
NCI-H522 lung = conditions: 10 µM unless noted
A549/ATCC NSCLC = conditions: 10 µM unless noted
786-0 renal = conditions: 10 µM unless noted
COLO 205 colon = conditions: 10 µM unless noted
DU-145 prostate = conditions: 10 µM unless noted
K-562 leukemia = conditions: 10 µM unless noted
MALME-3M melanoma = conditions: 10 µM unless noted
MDA-MB-231 breast = conditions: 10 µM unless noted
RXF 393 renal = conditions: 10 µM unless noted
SF-268 CNS = conditions: 10 µM unless noted
SF-295 CNS = conditions: 10 µM unless noted
SF-539 CNS = conditions: 10 µM unless noted
UACC-257 melanoma = conditions: 10 µM
M14 melanoma = conditions: 10 µM unless noted

| SMILES | growth (NCI-H226 lung) | growth (NCI-H322M lung) | growth (HOP-62 NSCLC) | growth (NCI-H460 lung) | growth (HOP-92 NSCLC) | growth (NCI-H522 lung) | growth (A549/ATCC NSCLC) | growth (786-0 renal) | growth (COLO 205 colon) | growth (DU-145 prostate) | growth (K-562 leukemia) | growth (MALME-3M melanoma) | growth (MDA-MB-231 breast) | growth (RXF 393 renal) | growth (SF-268 CNS) | growth (SF-295 CNS) | growth (SF-539 CNS) | growth (UACC-257 melanoma) | growth (M14 melanoma) |
| --- | --- | --- | --- | --- | --- | --- | --- | --- | --- | --- | --- | --- | --- | --- | --- | --- | --- | --- | --- |
| COc1cc(/C=N/n2cnc3oc(-c4ccccc4)cc3c2=N)cc(CN2CCN(C)CC2)c1O | 87.3% (inactive) | 108% (inactive) | 88.1% (inactive) | 108% (inactive) | 74.9% (inactive) | 96.9% (inactive) | 94.3% (inactive) | 62.5% (inactive) | 80.9% (inactive) | 110% (inactive) | 26.3% (inactive) | 113% (inactive) | 79.3% (inactive) | 27.7% (inactive) | 93.6% (inactive) | 109% (inactive) | 94% (inactive) | 106% (inactive) | 103% (inactive) |
| CNC(=O)c1cc(Oc2ccc3nc(NC(=O)c4ccc(CN5CCN(C)CC5)c(C(F)(F)F)c4)sc3c2)ccn1 | 72.7% (inactive) | 94.5% (inactive) | 73.5% (inactive) | 53.2% (inactive) | 44.1% (inactive) | 79.3% (inactive) |  | 22.3% (inactive) | -29.9% (active) | 79.3% (inactive) | 11.7% (inactive) | -5.19% (active) | 77.5% (inactive) | 46.7% (inactive) | 74.6% (inactive) | 36% (inactive) | 25% (inactive) | 20.4% (inactive) | 0.73% (active) |
| CC(C)=CCc1c(O)c(CC=C(C)C)c2c(c1O)C(=O)C1=C[C@@H]3C[C@H]4C(C)(C)O[C@@](C/C=C(\C)C(=O)O)(C3=O)[C@@]14O2 | 72.1% (inactive) | 21.7% (inactive) | -13.7% (active) | -41.8% (active) | -21.8% (active) | -51.4% (active) | 4.97% (active) | -27.6% (active) | -94.2% (active) | -60.5% (active) | 5.16% (active) | -19.3% (active) | 29.8% (inactive) | -82.2% (active) | 5.98% (active) | -9.35% (active) | -77.5% (active) | -38.2% (active) | 5.07% (active) |
| CCn1c2ccc(/C=N/NS(=O)(=O)CCN(C)C)cc2c2cc(/C=N/NS(=O)(=O)CCN(C)C)ccc21 | 96.5% (inactive) | 85.7% (inactive) | 82.7% (inactive) | 101% (inactive) | 92.2% (inactive) | 86.6% (inactive) | 101% (inactive) | 92% (inactive) | 115% (inactive) | 105% (inactive) | 94.1% (inactive) | 85.3% (inactive) | 89.7% (inactive) | 96.6% (inactive) | 90.2% (inactive) | 103% (inactive) | 90.5% (inactive) | 103% (inactive) | 104% (inactive) |
| O=S(=O)(Nc1ccc(-n2cnc3cc(-c4ccc(O)cc4)ccc32)cc1)C1CC1 | 96.2% (inactive) | 90.9% (inactive) |  | 88.7% (inactive) | 115% (inactive) | 73.7% (inactive) | 82.2% (inactive) | 86.6% (inactive) | 123% (inactive) | 95.3% (inactive) | 59.8% (inactive) | 98.5% (inactive) | 84.3% (inactive) |  | 83.3% (inactive) | 90.1% (inactive) | 71.8% (inactive) | 98.2% (inactive) | 96.6% (inactive) |
| COc1ccc2c(c1)c(-c1nnc(N)nc1-c1cn(C)c3ccccc13)cn2C | 86.5% (inactive) | 90.4% (inactive) | 89.1% (inactive) | 99.5% (inactive) | 97.9% (inactive) | 85% (inactive) | 95.8% (inactive) | 90.7% (inactive) | 104% (inactive) | 104% (inactive) | 83.5% (inactive) | 85.6% (inactive) | 91.1% (inactive) | 93.2% (inactive) | 101% (inactive) | 99.5% (inactive) | 91.8% (inactive) | 93.8% (inactive) | 85.7% (inactive) |
| CC1(COc2ccc3ncc(C#Cc4cncc(C(=O)Nc5cc(C(C)(C)C)on5)c4)n3n2)COC1 | 18.8% (inactive) | 60.4% (inactive) | 29.1% (inactive) | 23.3% (inactive) | -22.6% (active) | 56.9% (inactive) | 47.2% (inactive) | 52.3% (inactive) | 61.9% (inactive) | 53.5% (inactive) | 16.2% (inactive) | 30.2% (inactive) | 30.7% (inactive) | -2.4% (active) | 53.9% (inactive) | 22.6% (inactive) | 20.2% (inactive) | 79.9% (inactive) | 28.7% (inactive) |
| Nc1nc(-c2cccc([N+](=O)[O-])c2)c(N=Nc2cccc(Cl)c2)s1 | 58.5% (inactive) | 75.1% (inactive) | 46.3% (inactive) | 49.5% (inactive) | -13.7% (active) | 26% (inactive) | 48.7% (inactive) | 47.3% (inactive) | 48.1% (inactive) | 63.6% (inactive) | 30.1% (inactive) | 93.1% (inactive) | 47.3% (inactive) | -11.4% (active) | 41.4% (inactive) | 53% (inactive) | 55.2% (inactive) | 77.6% (inactive) | 37% (inactive) |
| COc1cc2cc(Oc3ccc(NC(=O)c4cccc(C(F)(F)F)c4)cc3)c(C)nc2cc1OCCN(C)C | 95.5% (inactive) | 104% (inactive) | 97.9% (inactive) | 47.1% (inactive) | 62% (inactive) | 99.9% (inactive) | 89.2% (inactive) | 60.1% (inactive) | 95.8% (inactive) | 68.6% (inactive) | 7.14% (active) | -73.7% (active) | 79% (inactive) | 39.6% (inactive) | 92% (inactive) | -50.5% (active) | 63.3% (inactive) | 93.2% (inactive) | 80.8% (inactive) |
| NC(N)=NS(=O)(=O)c1ccc(N=NC2C(=O)NN(c3ccccc3)C2=O)cc1 (configuration not stated) | 85.6% (inactive) | 101% (inactive) | 110% (inactive) | 101% (inactive) | 68.9% (inactive) | 104% (inactive) | 104% (inactive) | 100% (inactive) | 113% (inactive) | 104% (inactive) | 107% (inactive) | 101% (inactive) | 94.9% (inactive) | 106% (inactive) | 102% (inactive) | 104% (inactive) | 94.8% (inactive) | 120% (inactive) | 99.5% (inactive) |
| COC1=C(c2ccccc2)C(=O)C(OC)=C(c2ccccc2)C1=O | 95.5% (inactive) | 106% (inactive) | 89.9% (inactive) | 106% (inactive) | 97.6% (inactive) | 83.8% (inactive) | 74.3% (inactive) | 99.2% (inactive) | 108% (inactive) | 117% (inactive) | 77.2% (inactive) | 112% (inactive) | 94.5% (inactive) | 106% (inactive) | 106% (inactive) | 100% (inactive) | 102% (inactive) |  | 98.9% (inactive) |
| CC(=O)c1ccc(NC(=O)COc2ccc(C3SCC(=O)N3c3ccc(Br)cc3)cc2)cc1 (configuration not stated) | 93% (inactive) | 99.1% (inactive) | 93.5% (inactive) | 108% (inactive) | 84.4% (inactive) | 84.8% (inactive) | 93.9% (inactive) | 104% (inactive) | 104% (inactive) | 104% (inactive) | 90.8% (inactive) | 107% (inactive) | 90.6% (inactive) | 99.3% (inactive) | 103% (inactive) | 98% (inactive) | 99.2% (inactive) | 102% (inactive) | 99.9% (inactive) |
| COc1cc(C2=NN(C(C)=O)C(c3ccc(N4CCOCC4)cc3)C2)cc(OC)c1OC (configuration not stated) | 96.5% (inactive) | 88.1% (inactive) | 91.8% (inactive) | 103% (inactive) | 92.4% (inactive) | 89.7% (inactive) | 104% (inactive) | 95.5% (inactive) | 106% (inactive) | 107% (inactive) | 114% (inactive) | 94.4% (inactive) | 92% (inactive) | 108% (inactive) | 99% (inactive) | 101% (inactive) | 102% (inactive) | 103% (inactive) | 84.1% (inactive) |
| COc1ccc2c(c1)c(-c1nn3c(=O)cc(-c4ccccc4)nc3s1)cn2C | 21.1% (inactive) | 65.2% (inactive) | 43.2% (inactive) | 21.7% (inactive) | 18.7% (inactive) | -34% (active) | 56.7% (inactive) | 37.8% (inactive) | 27.2% (inactive) | 63.8% (inactive) |  | 35.5% (inactive) | 55.3% (inactive) | 35.4% (inactive) | 64.9% (inactive) | 28.8% (inactive) | 16% (inactive) |  | 35.4% (inactive) |
| C=CCn1c(SCC(=O)Nc2cccc(C(=O)/C=C/c3ccc(Br)cc3)c2)nc2ccccc2c1=O | 94.1% (inactive) | 86.6% (inactive) | 96.8% (inactive) | 94.9% (inactive) | 78.4% (inactive) | 75.3% (inactive) |  | 97.7% (inactive) | 111% (inactive) | 95.7% (inactive) |  | 72.7% (inactive) | 81.2% (inactive) | 71.1% (inactive) | 90.3% (inactive) | 91.4% (inactive) | 66.6% (inactive) | 105% (inactive) | 85.4% (inactive) |
